Laboratory results published in PubChem BioAssay (NCI).
This is part of a sample that, as a whole, favours compounds with a hit. Of some 83,000 tested, about 20% had one in any assay.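 Negative percent growth values reflect cell death: -40 means 40% of the cells present at the start died, and -100 means all died.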 Unmarked numbers belong to inactive results. Active and inactive are the calls of the source. Rule for the calls: active = growth percent below 10; inactive = the rest.

Legend:
Test in all cases: NCI-60 one-dose screen, 48 h (100 = growth as untreated, 0 = no growth, -100 = all killed)
Settings in all cases: 10 µM unless noted
[1] = test system: NCI-H226 lung
[2] = test system: NCI-H322M lung
[3] = test system: HOP-62 NSCLC
[4] = test system: NCI-H460 lung
[5] = test system: HOP-92 NSCLC
[6] = test system: NCI-H522 lung
[7] = test system: A549/ATCC NSCLC
[8] = test system: 786-0 renal
[9] = test system: COLO 205 colon

SMILES | growth [1] | growth [2] | growth [3] | growth [4] | growth [5] | growth [6] | growth [7] | growth [8] | growth [9]
Cc1cc(NCc2cc(Nc3ccnc4cc(Cl)ccc34)ccc2F)nc(Cl)n1 | 52.4% | 71.9% | 54.5% | 48.4% | 31.9% | 36.2% | 56.7% | 50.7% | 44.2%
O=S(=O)(NCCCNc1cc(-c2c(-c3cccc(O)c3)nc3sccn23)ccn1)c1cccc(Cl)c1 | 61.5% | 85.5% | 72.8% | 47.3% | 111% | 44.1% | 66.5% | 54.8% | 46.3%
COC(=O)c1c2c(c(C)[n+]([O-])c1C)C(=O)C(NCc1ccc(F)cc1)=CC2=O | 81.6% | 15.9% |  | 11.5% | 42.5% | -11.6% (active) | 4.34% (active) | 48.7% | -49.8% (active)
C[C@@]1(CCC#N)[C@H]2CC[C@@H]3[C@H]4[C@H](C(=O)/C=C/c5cccnc5)CC[C@]4(C#N)CC[C@@]3(C)[C@]2(C)CC[C@H]1C(=O)/C=C/c1cccnc1 | 65.5% | 97.7% |  | 75.2% | 80.7% | 37.9% | 71.9% | 77.9% | 71.7%
CCCCCCCCCCCCCCCCCCOc1ccc(CC(=O)OCC[N+]2(C)CCCC2)cc1 | 92.6% | 102% | 101% | 99.7% | 110% | 96.8% | 97.2% | 96.2% | 107%
C#CCOc1nc(C)cc(C)c1C#N | 97% | 105% | 92.2% | 102% | 71.4% | 89.3% | 97.7% | 99.6% | 111%
O=c1c2c3c(sc2n2c(-c4cn(-c5ccccc5)nc4-c4ccc(Cl)cc4)nnc2n1Cc1ccccc1)CCCC3 | 107% | 102% | 94.6% | 106% | 81.8% | 77.5% | 105% | 99.6% | 111%
COc1ccc(-c2cc(-c3cc(OC)c(OC)c(OC)c3)c(C#N)c(N3CCOCC3)n2)cc1O | 108% | 65.5% | 68.4% | 48.1% | 42.8% | 58.4% | 65.8% | 68.9% | 97.2%
COc1cc2c(cc1-c1c(C)noc1C)ncc1nc(C3CCC(F)(F)CC3)n(C3CCC(OC(F)F)CC3)c12 (configuration not stated) | 66.7% | 47.7% | 37.1% | 62.6% | 12.9% | 12.5% | 64.1% | 53.4% | 28.4%
O=c1c2c3c(sc2nc(N/N=C/c2ccc(Br)cc2)n1Cc1ccccc1)CCCC3 | 79.6% | 71.4% | 65.6% | 69.4% | 57.8% | 61.2% | 74.8% | 56.7% | 75.4%
COc1cc(C(=O)/C=C/c2c(C(F)(F)F)nc3sccn23)cc(OC)c1OC | 29.1% | 13.8% | 4.69% (active) | -72.1% (active) | 40.1% | -63.1% (active) | 11.3% | 3.07% (active) | -76.7% (active)
O=C(CSc1nccc(Nc2ccc(S(=O)(=O)Nc3nccs3)cc2)n1)c1ccc(F)cc1 | 102% | 106% | 106% |  | 106% |  | 104% | 103% | 108%
O=C1OC(c2nc3ccccc3s2)=C/C1=C\c1ccc(O)cc1 | 99.5% | 110% | 91.8% | 101% | 87.9% | 91.4% | 109% | 107% | 102%
COc1cc(C2CC(c3cc(OC)c(OCCCOc4ccc(-n5c(/C=C/c6ccccc6)nc6ccccc6c5=O)cc4)c(OC)c3)=NO2)cc(OC)c1OC (configuration not stated) | 110% | 123% | 122% | 113% | 42.5% | 91.1% | 99.7% | 108% | 115%
O=C(c1ccccc1)c1c(/C=C/c2ccccc2)nc2ccccc2c1/C=C/c1ccc(Br)cc1 | 95.1% | 96.7% |  | 106% | 98.3% | 88.2% | 98.1% | 99.7% | 114%
Cn1ccc2c(c1=O)C(=O)c1nccc3c1c-2nc1ccccc13 | 83.1% | 17.4% | -86.6% (active) | -74.7% (active) | 62.8% | -68.5% (active) | -87.4% (active) | -95.5% (active) | -75.5% (active)
COc1cccc(-c2nc3sccn3c2/C=C/C(=O)c2ccc(C(F)(F)F)cc2)c1 | 88.6% | 87.5% | 100% | 83.7% | 66.4% | 55.6% | 85.1% | 82.1% | 102%
COc1ccc(C2=NN(C(=O)c3cc(OC)c(OC)c(OC)c3)C(c3ccc(Cl)cc3)C2)cc1OC (configuration not stated) | 58.3% | 55.7% | 44.1% | 14.3% | 31.6% | 4.89% (active) | 29.4% | 22.5% | 12.3%
